According to PubChem BioAssay (NCATS):
Results filed as inconclusive are left out. The source made the active and inactive calls. Calls follow the shape of the dose curve; as a rule, active = well fitted curve in the direction sought with a large enough effect; inconclusive = small, poorly fitted or top-dose-only effect, or another doubt; inactive = no such curve, though single readings can be large; an effect the other way counts as inactive or inconclusive.

Columns and labels:
[1] = Inflammasome Signaling qHTS Counterscreen: IL-1-beta AlphaLISA counterscreen against the NCATS CANVASS Library (AID 1347381)
In short: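 Purified IL-1-beta (4 pg/well) + compound, 11-pt conc. series; acceptor beads 6 ug/mL + biotin-Ab 0.6 nM final, 1 h RT; SA-donor 24 ug/ml final, 30 min dark RT; read ex 680/em 615.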

[2] = Cytotoxicity qHTS for assessment of Hepg2 cells membrane integrity screened against the NCATS CANVASS Library (AID 1347387)
In short: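 Membrane damage quantified as fluorescent LDH-release signal (ex 560, em 590 nm) in HepG2 cells treated 5 hr at 37C. qHTS format, 11 concentrations spanning 0.59 nM - 46 uM final, cells plated at 2000 per well the night before.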

[3] = qHTS for Activators of p53 Stress Response Pathway screened against the NCATS CANVASS Library (AID 1347388)
In short: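 p53RE-bla HCT-116 cells (4000/well) were plated 5 h at 37C, exposed to compounds for 16 h at 37C over an 11-point concentration series, then loaded with CCF4 for 2 h at room temperature; 460/530 nm emission ratio read.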

[4] = qHTS assay for small molecule disruptors of mitochondrial membrane potential screened against the NCATS CANVASS Library (AID 1347389)
In short: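 Mitochondrial membrane potential in HepG2: 1 h compound treatment (11-point concentration series), 30 min m-MPI dye at 37C, then dual fluorescence of J-aggregates (ex 540/em 590) and monomers (ex 490/em 535); lower red/green ratio indicates depolarization.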

[5] = qHTS for activators of Nrf2/ARE signaling pathway screened against the NCATS CANVASS Library (AID 1347391)
In short: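 Eleven-point qHTS, 16 h treatment of HepG2 cells carrying an ARE-driven beta-lactamase reporter; CCF4 ratio read (405 nm excitation, 460 and 530 nm emission), with CellTiter-Glo ATP luminescence for viability.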

[6] = qHTS for activators of dead-cell proteases activity screened against the NCATS CANVASS Library (AID 1347392)
Text: Natural products and their derivatives continue to be wellsprings of nascent therapeutic potential. However, many laboratories have limited resources for biological evaluation, leaving their previously isolated or synthesized compounds largely or completely untested. To address this issue, the Canvass library of natural products was assembled (https://tripod.nih.gov/canvass), in collaboration with academic and industry researchers, for quantitative high-throughput screening (qHTS) across a diverse set of cell-based and biochemical assays. The pure (>85% purity by liquid chromatography/mass spectrometry [LC/MS]) Canvass library of 346 natural products were submitted by 45 academic laboratories and companies around the world. […] The library was formatted into 1536-well plates and evaluated in 50 qHTS (in an 11-pnt concentration series) bioassays with broad scope of disease-relevant mechanisms. The resulting data set from 50 different assays was then systematically analyzed to identify overall trends and specific natural products with interesting biological activities. […] The amount of luminescence directly correlates with the percentage of cells undergoing cytotoxic stress. […]
Protease-screen assay protocol: 1. […] The luminescence readout was obtained using the ViewLux plate reader (PerkinElmer) using a clear emission filter, 2x binning, 1 sec exposure settings.

[7] = qHTS for inhibitors of ER calcium dysfunction: SERCaMP assay screened against the NCATS CANVASS Library (AID 1347393)
Text: Natural products and their derivatives continue to be wellsprings of nascent therapeutic potential. However, many laboratories have limited resources for biological evaluation, leaving their previously isolated or synthesized compounds largely or completely untested. To address this issue, the Canvass library of natural products was assembled (https://tripod.nih.gov/canvass), in collaboration with academic and industry researchers, for quantitative high-throughput screening (qHTS) across a diverse set of cell-based and biochemical assays. The pure (>85% purity by liquid chromatography/mass spectrometry [LC/MS]) Canvass library of 346 natural products were submitted by 45 academic laboratories and companies around the world. We collected pure natural products to circumvent deconvolution and structure elucidation due to time and resource limitations. The library was formatted into 1536-well plates and evaluated in 50 qHTS (in an 11-pnt concentration series) bioassays with broad scope of disease-relevant mechanisms. The resulting data set from 50 different assays was then systematically analyzed to identify overall trends and specific natural products with interesting biological activities. […]
SERCaMP assay protocol: 1. […] Luminescence signal was obtained via the ViewLux plate reader (Perkin Elmer) using the clear emission filter and 1x binning, 5 seconds exposure settings.

[8] = Vero-766 cells viability qHTS against the NCATS CANVASS Library: Counterscreen for Zika virus inhibition assay (AID 1347394)
In short: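 Vero 766 cells (1000/well), without Zika virus, were exposed to compounds for 72 h at 37C. Viability was measured by CellTiter Glo luminescence. Media-only wells served as 100% inhibition.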

[9] = qHTS for inhibitors of Wild type Zika virus screened against the NCATS CANVASS Library (AID 1347396)
Text: Natural products and their derivatives continue to be wellsprings of nascent therapeutic potential. However, many laboratories have limited resources for biological evaluation, leaving their previously isolated or synthesized compounds largely or completely untested. To address this issue, the Canvass library of natural products was assembled (https://tripod.nih.gov/canvass), in collaboration with academic and industry researchers, for quantitative high-throughput screening (qHTS) across a diverse set of cell-based and biochemical assays. […] The library was formatted into 1536-well plates and evaluated in 50 qHTS (in an 11-pnt concentration series) bioassays with broad scope of disease-relevant mechanisms. The resulting data set from 50 different assays was then systematically analyzed to identify overall trends and specific natural products with interesting biological activities. […]
Zika virus infection assay protocol: 1. […] In a biosafety cabinet, the desired MOI Zika virus was calculated and 2 uL of 2.5x Zika virus was dispensed into columns 1, 2 and 5 - 48 using the Multidrop Combi dispenser. […] Luminescence signal was obtained via the ViewLux plate reader (Perkin Elmer) using the clear emission filter and 1x binning, 2 seconds exposure settings.

[10] = Viability qHTS for inhibitors of the SERCaMP assay screened against the NCATS CANVASS Library (AID 1347400)
In short: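 CellTiter-Glo luminescence measured cytotoxicity after 48 h at 37C of compound treatment (11-point series). Cells were SH-SY5Y-GLuc SERCaMP MJH297 derivatives, seeded at 1000 per well 4 h beforehand.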

Measured: outcome

NCC(O)c1ccc(O)cc1 (stereo not given)
inactive: all assays above
